Data: PubChem BioAssay (EPA / NIEHS)
The source made the active and inactive calls. The calls were made as follows: active = hit-call score of the fitted dose curve at least 0.9, where 1 is the maximum; inactive = score below 0.9.

What was measured:
Details in all cases: mRNA level, 48 h; actives raise or lower the signal
[1] = read-out: Bcl-2 (BID) gene, BID (gene 637); assay: LTEA_HepaRG_BID: Life Technologies and Expression Analysis (LTEA) Assay for Bcl-2 (BID) gene using HepaRG (AID 2283476)
Outline: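 Duplicate 48 h treatments of HepaRG cells in serum-free induction medium spanned 100 uM downward in half-log steps, 0.5% DMSO. Transcript change quantified by qRT-PCR against three housekeeping genes, fitted up or down versus DMSO.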

[2] = read-out: Caspase-3 (Homo sapiens) (UniProt P42574); assay: LTEA_HepaRG_CASP3: Life Technologies and Expression Analysis (LTEA) Assay for cysteine-aspartic acid protease (CASP3) using HepaRG (AID 2283477)
Outline: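 In HepaRG liver cells dosed for 48 h at up to 100 uM (eight-point, duplicate), CASP3 expression changes are scored by qRT-PCR. Activity is fitted in both directions with 0.5% DMSO as baseline.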

[3] = read-out: Cytochrome P450 (CYP24A1), CYP24A1 (gene 1591); assay: LTEA_HepaRG_CYP24A1: Life Technologies and Expression Analysis (LTEA) Assay for Cytochrome P450 (CYP24A1) using HepaRG (AID 2283478)
Outline: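 Human liver HepaRG cultures receive each chemical for 48 h across an eight-point half-log series topping at 100 uM in 0.5% DMSO. Induction or suppression of CYP24A1 mRNA is scored relative to vehicle after housekeeping-gene normalization.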

[4] = read-out: Cytochrome P450 (CYP1A2), CYP1A2 (gene 1544); assay: LTEA_HepaRG_CYP1A2: Life Technologies and Expression Analysis (LTEA) Assay for Cytochrome P450 (CYP1A2) using HepaRG (AID 2283479)
Outline: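 Assesses CYP1A2 mRNA in human HepaRG liver cells after 48 h chemical exposure at up to 100 uM. Values come from qRT-PCR with bidirectional curve fitting relative to DMSO.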

[5] = read-out: cysteine-aspartic acid protease (CASP8), CASP8 (gene 841); assay: LTEA_HepaRG_CASP8: Life Technologies and Expression Analysis (LTEA) Assay for cysteine-aspartic acid protease (CASP8) using HepaRG (AID 2283480)
Outline: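 qRT-PCR readout of CASP8 mRNA, normalized to three housekeeping genes, after 48 h chemical exposure of HepaRG cells; 8-point half-log series, top 100 uM, 0.5% DMSO vehicle. Bidirectional curve fitting against DMSO baseline.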

[6] = read-out: Cytochrome P450 (CYP2B6), CYP2B6 (gene 1555); assay: LTEA_HepaRG_CYP2B6: Life Technologies and Expression Analysis (LTEA) Assay for Cytochrome P450 (CYP2B6) using HepaRG (AID 2283481)
Outline: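 Using 48 h treatment of HepaRG cells in serum-free induction medium, concentrations spanned half-log steps from 100 uM in 0.5% DMSO vehicle. CYP2B6 mRNA induction or loss is scored by qRT-PCR against DMSO.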

[7] = read-out: Cytochrome P450 2C19 (Homo sapiens) (UniProt P33261); assay: LTEA_HepaRG_CYP2C19: Life Technologies and Expression Analysis (LTEA) Assay for CYP2C19 using HepaRG (AID 2283482)
Outline: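 Human HepaRG liver cells received test chemicals for 48 h (highest 100 uM, half-log dilutions in 0.5% DMSO). CYP2C19 mRNA induction or loss is read by multiplexed qRT-PCR and fitted in both directions versus vehicle.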

[8] = read-out: CYP2C8 (gene 1558); assay: LTEA_HepaRG_CYP2C8: Life Technologies and Expression Analysis (LTEA) Assay for CYP2C8 using HepaRG (AID 2283483)
Outline: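 HepaRG (human liver line), 48 h chemical exposure, 8-pt half-log series from 100 uM, 0.5% DMSO vehicle. Readout: CYP2C8 transcript by qRT-PCR, housekeeping-normalized. Bidirectional fit vs DMSO baseline.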

[9] = read-out: CYP2C9 (gene 1559); assay: LTEA_HepaRG_CYP2C9: Life Technologies and Expression Analysis (LTEA) Assay for CYP2C9 using HepaRG (AID 2283484)
Outline: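 HepaRG, 48 h dosing, 8-pt half-log series, top 100 uM, 0.5% DMSO vehicle. Read-out: CYP2C9 transcript by TaqMan qRT-PCR, housekeeping-normalized (ACTB/GAPDH/POLR2A). Gain or loss fitted vs DMSO baseline.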

[10] = read-out: Cytochrome P450 3A4 (Homo sapiens) (UniProt P08684); assay: LTEA_HepaRG_CYP3A4: Life Technologies and Expression Analysis (LTEA) Assay for CYP3A4 using HepaRG (AID 2283487)
Outline: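 HepaRG, 48 h exposure, 8-pt CRC from 100 uM (half-log), 0.5% DMSO, duplicates; serum-free induction medium. Readout: CYP3A4 mRNA, qRT-PCR, ACTB/GAPDH/POLR2A normalization. Bidirectional fit vs DMSO.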

[11] = read-out: DNA damage-inducible transcript 3 (DDIT3), DDIT3 (gene 1649); assay: LTEA_HepaRG_DDIT3: Life Technologies and Expression Analysis (LTEA) Assay for DNA damage-inducible transcript 3 (DDIT3) using HepaRG (AID 2283488)
Outline: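 DDIT3 transcript was quantified by qRT-PCR with ACTB/GAPDH/POLR2A normalization after 48 h chemical treatment of differentiated HepaRG cells in 0.5% DMSO. Dosing was eight-point, half-log, top 100 uM, duplicate wells. Curves fitted bidirectionally versus DMSO.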

[12] = read-out: Early growth response protein 1 (EGR1) transcription factor, EGR1 (gene 1958); assay: LTEA_HepaRG_EGR1: Life Technologies and Expression Analysis (LTEA) Assay for Early growth response protein 1 (EGR1) transcription factor using HepaRG (AID 2283490)
Outline: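 HepaRG, 48 h exposure, 8-pt half-log series from 100 uM, 0.5% DMSO vehicle; EGR1 transcript by TaqMan qRT-PCR (Fluidigm array), housekeeping-normalized; bidirectional fit relative to DMSO baseline.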

[13] = read-out: Ezrin (EZR), EZR (gene 7430); assay: LTEA_HepaRG_EZR: Life Technologies and Expression Analysis (LTEA) Assay for Ezrin (EZR) using HepaRG (AID 2283491)
Outline: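 Read-out is EZR transcript level by qRT-PCR, normalized to three housekeeping genes and fitted bidirectionally against the DMSO control. Human HepaRG cells received test chemicals for 48 h at eight half-log concentrations up to 100 uM in 0.5% DMSO.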

[14] = read-out: Cytochrome P450 3A7 (Homo sapiens) (UniProt P24462); assay: LTEA_HepaRG_CYP3A7: Life Technologies and Expression Analysis (LTEA) Assay for CYP3A7 using HepaRG (AID 2283492)
Outline: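 Cells were thawed, plated, cultured 48 h, then treated for a further 48 h with chemicals (eight-point half-log series from 100 uM, 0.5% DMSO). RNA was isolated and CYP3A7 expression quantified by qRT-PCR normalised to ACTB, GAPDH and POLR2A.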

[15] = read-out: CYP3A5 (gene 1577); assay: LTEA_HepaRG_CYP3A5: Life Technologies and Expression Analysis (LTEA) Assay for CYP3A5 using HepaRG (AID 2283493)
Outline: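 mRNA levels were quantified by qRT-PCR on Fluidigm arrays and normalized to three housekeeping genes. Differentiated HepaRG cells received 48 h exposure (top 100 uM, half-log steps, 0.5% DMSO vehicle, duplicate); bidirectional fitting versus DMSO.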

[16] = read-out: Fatty Acid-Binding Protein 1 (FABP1), FABP1 (gene 2168); assay: LTEA_HepaRG_FABP1: Life Technologies and Expression Analysis (LTEA) Assay for Fatty Acid-Binding Protein 1 (FABP1) using HepaRG (AID 2283494)
Outline: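 qRT-PCR readout of FABP1 transcript (normalized to three housekeeping genes) after 48 h chemical exposure of HepaRG cells; eight concentrations, half-log steps, max 100 uM, 0.5% DMSO vehicle; gain or loss fitted relative to DMSO baseline.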

[17] = read-out: Cytochrome P450 4A22 (Homo sapiens) (UniProt Q5TCH4); assay: LTEA_HepaRG_CYP4A22: Life Technologies and Expression Analysis (LTEA) Assay for Cytochrome P450 4A22 (CYP4A22) using HepaRG (AID 2283495)
Outline: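 Cryopreserved HepaRG cells, plated and cultured 48 h, then switched to serum-free induction medium and treated 48 h (duplicates, up to 100 uM, half-log steps, 0.5% DMSO). Expression change of CYP4A22 was fitted bidirectionally against vehicle.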

Measured: AC50

Cytochrome P450 3A7 (Homo sapiens), sequence (P24462 whole entry, looked up): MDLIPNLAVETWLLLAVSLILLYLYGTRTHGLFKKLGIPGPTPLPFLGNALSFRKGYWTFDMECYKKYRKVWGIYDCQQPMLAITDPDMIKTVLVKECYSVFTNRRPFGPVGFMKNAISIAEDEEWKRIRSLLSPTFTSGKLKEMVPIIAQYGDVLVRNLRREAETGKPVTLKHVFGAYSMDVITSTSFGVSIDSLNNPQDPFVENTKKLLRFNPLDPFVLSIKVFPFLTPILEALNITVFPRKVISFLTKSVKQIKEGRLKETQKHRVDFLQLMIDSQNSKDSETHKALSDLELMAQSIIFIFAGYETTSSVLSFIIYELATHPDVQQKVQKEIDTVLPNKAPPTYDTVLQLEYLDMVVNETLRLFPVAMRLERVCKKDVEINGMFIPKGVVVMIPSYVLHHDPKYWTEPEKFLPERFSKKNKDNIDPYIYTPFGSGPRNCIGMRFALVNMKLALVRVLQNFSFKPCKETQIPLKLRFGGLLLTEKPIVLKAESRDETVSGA
Cytochrome P450 3A4 (Homo sapiens), sequence (P08684 whole entry, looked up): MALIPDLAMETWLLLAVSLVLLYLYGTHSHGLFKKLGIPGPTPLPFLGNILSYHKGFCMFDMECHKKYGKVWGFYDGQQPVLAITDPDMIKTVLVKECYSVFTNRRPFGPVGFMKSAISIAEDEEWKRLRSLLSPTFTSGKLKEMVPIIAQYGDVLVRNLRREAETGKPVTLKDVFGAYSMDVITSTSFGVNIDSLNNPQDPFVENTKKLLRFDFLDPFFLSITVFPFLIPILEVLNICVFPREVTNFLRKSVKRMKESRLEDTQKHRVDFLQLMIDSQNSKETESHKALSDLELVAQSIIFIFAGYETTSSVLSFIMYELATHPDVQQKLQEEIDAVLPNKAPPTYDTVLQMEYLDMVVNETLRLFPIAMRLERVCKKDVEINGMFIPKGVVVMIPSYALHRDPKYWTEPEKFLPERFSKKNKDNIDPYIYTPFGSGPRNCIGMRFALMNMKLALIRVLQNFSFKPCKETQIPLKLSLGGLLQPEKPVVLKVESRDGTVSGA
Caspase-3 (Homo sapiens), sequence (P42574 whole entry, looked up): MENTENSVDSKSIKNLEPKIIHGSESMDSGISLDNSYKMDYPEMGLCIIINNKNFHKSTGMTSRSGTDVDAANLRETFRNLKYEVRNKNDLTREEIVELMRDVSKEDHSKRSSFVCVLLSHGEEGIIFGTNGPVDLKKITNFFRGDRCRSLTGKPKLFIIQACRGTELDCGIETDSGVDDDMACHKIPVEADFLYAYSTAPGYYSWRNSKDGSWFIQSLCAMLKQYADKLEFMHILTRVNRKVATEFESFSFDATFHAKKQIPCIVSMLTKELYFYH
Cytochrome P450 2C19 (Homo sapiens), sequence (P33261 whole entry, looked up): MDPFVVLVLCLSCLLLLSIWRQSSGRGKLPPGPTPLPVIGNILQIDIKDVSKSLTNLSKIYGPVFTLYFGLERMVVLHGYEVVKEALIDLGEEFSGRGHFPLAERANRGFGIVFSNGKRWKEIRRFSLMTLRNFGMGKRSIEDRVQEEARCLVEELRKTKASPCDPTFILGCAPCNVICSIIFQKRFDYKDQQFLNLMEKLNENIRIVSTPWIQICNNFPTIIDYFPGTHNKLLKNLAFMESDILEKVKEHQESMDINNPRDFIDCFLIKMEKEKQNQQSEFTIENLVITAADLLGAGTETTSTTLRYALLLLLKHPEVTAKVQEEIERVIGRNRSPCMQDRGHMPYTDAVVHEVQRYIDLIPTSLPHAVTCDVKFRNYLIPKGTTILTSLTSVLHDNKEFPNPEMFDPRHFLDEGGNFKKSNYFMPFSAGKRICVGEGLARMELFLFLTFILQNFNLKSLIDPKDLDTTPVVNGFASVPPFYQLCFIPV

CON(C)C(=O)Nc1ccc(Cl)c(Cl)c1
active: [4] 29.8 µM | [6] 24 µM | [7] 65.1 µM | [10] 78.6 µM | [16] 37.6 µM | [17] 84.4 µM
inactive: all other assays above

Cc1cc(Cl)ccc1OCC(=O)O
active: [4] 50 µM | [6] 25.5 µM | [7] 24.3 µM | [8] 19.9 µM | [14] 18.8 µM
not listed: [15]
inactive: all other assays above

CCCCOC(=O)c1ccccc1C(=O)OCCCC
inactive: all assays above
